Source: PubChem (National Center for Advancing Translational Sciences (NCATS))
Compounds with a hit are over-represented: about 2.4% of the library has one in this group of screens.
D2 ag-1 = agonists of human D2 dopamine receptor (beta-arrestin) | actives 0.084% (n = 360,000) | activation, % (no concentration beside the values) | DiscoveRx PathHunter D2 beta-arrestin, luminescence, 90 min; 100% = 57 uM dopamine signal | P14416; in the data active = activation above about 40%
Target sequence (P14416 whole entry, looked up): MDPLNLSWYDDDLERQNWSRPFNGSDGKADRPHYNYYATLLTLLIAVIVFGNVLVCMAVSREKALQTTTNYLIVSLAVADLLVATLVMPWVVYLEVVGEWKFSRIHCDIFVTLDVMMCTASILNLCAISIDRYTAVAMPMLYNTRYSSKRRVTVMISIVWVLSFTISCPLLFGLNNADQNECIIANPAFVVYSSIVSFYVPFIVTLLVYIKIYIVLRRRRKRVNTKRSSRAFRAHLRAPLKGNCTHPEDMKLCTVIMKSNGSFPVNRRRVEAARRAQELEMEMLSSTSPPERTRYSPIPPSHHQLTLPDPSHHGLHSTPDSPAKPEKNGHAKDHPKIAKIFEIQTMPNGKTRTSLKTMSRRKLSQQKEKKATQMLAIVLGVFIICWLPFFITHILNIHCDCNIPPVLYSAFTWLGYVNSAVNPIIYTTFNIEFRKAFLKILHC
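DiscoveRx PathHunter D2 beta-arrestin cells (2,100/well) attached overnight, then compound-stimulated 90 min at 37 C in HBSS/10 mM HEPES/0.1% Tween-20 buffer; beta-galactosidase complementation read by luminescence after 1 h at ambient temperature. Dopamine 57 uM final (EC100) as control.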
D2 PAM-1 = positive allosteric modulators of human D2 dopamine receptor; AID 485347; potentiation, % at 10 µM; HEK293 T-REx D2, calcium flux, EC20 dopamine potentiation; actives 0.34% (n = 340,000);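 active = potentiation over 3 SD above the plate norm, cut at about 30% in these data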; also: 0% is about no effect
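Tetracycline-induced HEK293 T-REx cells force-coupled to calcium signalling expressed D2; compounds were pin-added after a 10 s baseline, read kinetically 180 s, then an EC20 dopamine challenge followed with a further 180 s calcium read.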
D2 PAM-2 = potentiates the human D2 dopamine receptor allosterically. potentiation, % (test concentration not listed). P14416. actives 0.23% (n = 360,000). DiscoveRx D2 beta-arrestin cells, luminescence, 90 min; 100% = 57 uM dopamine signal. AID 624464; in the data active = potentiation above about 50%
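D2 cells co-treated with compound plus 50 nM dopamine (EC20) for 90 min at 37 deg C to detect potentiation. Beta-arrestin recruitment was read as enzyme-fragment luminescence after 1 h at ambient temperature. Full response was set by 57 uM dopamine.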
D2 ag-2 = activates the human D2 dopamine receptor. P14416. HEK293 T-REx D2 cells, calcium flux agonist mode. activation, % at 2 µM. actives 0.53% (n = 340,000). AID 485358;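 active = activation over 3 SD above normal in the single-dose calcium agonist read, cut at about 30% in these data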; also: 0% is about no effect
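Tetracycline-induced HEK293 Trex cells with D2 receptor force-coupled to calcium signaling, plated overnight at 30 C and loaded with no-wash calcium dye. Calcium flux read kinetically for 180 s after compound addition; responses flag agonists.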
D2 antag = antagonists of human D2 dopamine receptor; inhibition, % at 10 µM; HEK293 TREx D2 cells, calcium flux, dopamine EC80; actives 2% (n = 340,000); P14416; in the data active = inhibition above about 30%; inactive = below that, where a call was filed; also: 0% is about no effect
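Tetracycline-induced HEK293 TREx cells expressing D2 receptor forced-coupled to calcium signalling, loaded with no-wash calcium dye. Compounds added and calcium flux read 180 s, then dopamine added at EC80 and read a further 180 s.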
Numbers without * were called inactive; ? = inconclusive; / = no result shown.

SMILES	D2 ag-1	D2 PAM-1	D2 PAM-2	D2 ag-2	D2 antag
COC(=O)/C=C1\SC(=Nc2ccc(Cl)c(Cl)c2)NC1=O	6.1	/	-3.0	1.3	-0.6
CCCNC(=O)COc1ncnc2sccc12	7.1	14.5	7.0	2.1	33.1*
Cc1ccc(Nc2cc(-c3ccccc3)nc3ncnn23)cc1	-2.7	-1.4	-7.7	-0.2	33.5*
Cc1ccc(C)c(N2CCN(CCCNC(=O)CCC(=O)N3CCOc4ccc(Cl)cc43)CC2)c1	/	-22.6	/	4.5	55.7*
CCOc1ccc(CCNC(=O)Cn2ccc3cc(S(=O)(=O)N4CCCCC4)ccc32)cc1	/	4.5	/	-0.2	/
O=C(Nc1ccccc1C(F)(F)F)c1noc2c1CCCCC2	/	4.4	/	/	/
CC(=O)N1c2ccccc2C(=O)C1N1CCN(c2cccc(Cl)c2)CC1 (stereo not given)	/	0.4	/	-0.2	/
CCOc1ccccc1C(=O)NC1CC2CCCC(C1)N2Cc1ccc(C)cc1 (stereo not given)	-2.3	-21.8	-19.3	-1.4	83.8*
Cc1cnc(C(=O)Nc2ccccc2-c2nnn(CC(=O)NC3CCCC3)n2)cn1	2.2	-2.2	-18.0	0.4	30.4*
Fc1ccc(C(c2ccc(F)cc2)N2CCN(C/C=C/c3ccccc3)CC2)cc1	-2.1	-25.3	-30.0	-1.3	64.5*
COc1ccc(Cn2c(C3CCCCC3)nc3c(c(=O)c4ccccc4n3C)c2=O)cc1	-2.9	-3.1	-15.7	4.7	41.9*
Cc1ccccc1C(=O)NCc1nc2cccnc2n1Cc1ccccc1	/	/	/	-0.1	/
CC1CCN(CCCCOc2ccc([N+](=O)[O-])cc2)CC1	-1.0	-19.3	-16.3	-0.4	2.4
CCC(C(=O)NCCc1ccc(OC)c(OC)c1)n1nc(C)c2sc3ccccc3c2c1=O (stereo not given)	/	2.3	/	/	/
COC(=O)c1ccc(-n2c(C)cc(/C=N/n3cnnc3)c2C)cc1	0.3	6.0	15.4	1.3	30.7*
COc1cccc(N(C(C)=O)c2nc(C)cc(C)c2C#N)c1	-0.7	/	-1.8	1.0	36.4*
N#CC1=C2SCN(C3CCCCC3)CN2C(=O)CC1c1c(F)cccc1Cl (stereo not given)	/	5.8	/	0.3	/
Cc1ccn(CC(C)C(=O)O)n1 (stereo not given)	-3.3	-13.6	-4.5	0.7	33.9*
Nc1cc(C(F)(F)F)ccc1Nc1ccccc1	3.3	-7.3	0.6	0.2	67.1*
Cc1ccc(C(=O)N2CCc3cc(CNS(=O)(=O)c4ccc(Cl)s4)ccc32)cc1	/	9.3	/	-0.8	/
COc1cc(/C=N/NC(=O)c2c(-c3ccccc3)noc2C)cc(OC)c1OC	7.3	-20.8	8.4	-1.5	56.3*
Cc1ccc(S(=O)(=O)Nc2ccc(O)c3cccnc23)cc1	9.8	31.1*	?	-1.5	20.4
Cn1c(=O)oc2cc(S(=O)(=O)N3CCC(C(=O)N4CC=C(c5ccccc5)CC4)CC3)ccc21	-4.0	21.6	4.6	0.4	40.6*
O=C(CCCn1c(=O)[nH]c2ccccc2c1=O)NC1CCCCCC1	3.6	4.6	-2.1	0.1	1.9
Cn1c(=O)c2[nH]c(N3CCCCC3)nc2n(C)c1=O	-0.5	3.7	7.1	-0.4	-6.6
SMILES	D2 ag-1	D2 PAM-1	D2 PAM-2	D2 ag-2	D2 antag
CC(=O)c1cccc(NC(=O)C(C)OC(=O)c2ccc(-n3cnnn3)cc2)c1 (stereo not given)	-1.1	-4.2	-7.8	-0.8	-13.0
Cc1cccc(CCNC(=O)CCc2c(C)nc3c(c(C)nn3-c3ccccc3)c2C)c1	/	8.4	/	0.3	/
Fc1cccc(CN2CCC(Cc3ccccc3)CC2)c1	1.3	0.6	-66.1	-4.0	55.7*
O=C(c1ccccc1)N1N=C(C(F)(F)F)CC1(O)c1ccccc1 (stereo not given)	0.9	3.5	-12.3	-2.4	-2.4
CC(C)CCn1c(=O)c2cccnc2n(CC(=O)Nc2ccc(F)cc2)c1=O	/	5.5	/	0.3	/
CC(C)NCC(O)COc1ccc(CCOCC2CC2)cc1 (stereo not given)	-5.7	-1.7	-7.5	1.7	-5.2
CCCc1cc(=O)oc2c3c(cc(OCC(=O)N[C@@H](CSC)C(=O)O)c12)OC(C)(C)CC3	-2.5	0.5	-4.4	0.0	5.0
CC(C)(O)[C@@H]1CC(=O)[C@]2(C)[C@H](CC[C@@]3(C)[C@H](c4ccoc4)OC(=O)[C@H]4O[C@]432)[C@@]1(C)/C=C\C(=O)O	-0.8	-2.2	-5.0	-0.7	5.3
